HTT cytoprotect = qHTS Multiplex Assay to Identify Dual Action Probes in a Cell Model of Huntington: Cytoprotection (ATP). PC12 HTT-Q103 induced, cytoprotection, ATP luminescence, 40 h. Potency, µM (top dose mostly 56.4 µM), for inactives: cytoprotection (ATP increase), actives largely listed as activators. 230,000 tested, 0.14% active; also: potency is read from the fitted curve at half-maximal effect; % of control where 0% means no effect; nearly all actives have a fitted effect of over 45% in size
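Stable PC12 Q103-GFP cells in serum-supplemented, phenol red-free DMEM; induction by tebufenozide at 100 nM final; compound dose series; cell viability quantified luminescently from ATP.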
HPGD block = qHTS Assay for Inhibitors of HPGD (15-Hydroxyprostaglandin Dehydrogenase); 150,000 tested, 4.3% active; Potency, µM, inactives show top-dose activity change, negative = inhibition, most hits filed as inhibitors; 15-hydroxyprostaglandin dehydrogenase [NAD(+)] (Homo sapiens), P15428; purified HPGD, NADH fluorescence kinetic, PGE2 substrate; AID 894, 2007; active = well fitted inhibition curve with a large enough effect, not every such curve was filed as active; inconclusive = small, poorly fitted or top-dose-only effect, or another doubt; inactive = no such curve, though single readings can be large or run the other way; also: potency is read from the fitted curve at half-maximal effect; % is scaled to controls: 0 for no effect and ±100 for the full control effect
Target sequence (P15428 whole entry, looked up): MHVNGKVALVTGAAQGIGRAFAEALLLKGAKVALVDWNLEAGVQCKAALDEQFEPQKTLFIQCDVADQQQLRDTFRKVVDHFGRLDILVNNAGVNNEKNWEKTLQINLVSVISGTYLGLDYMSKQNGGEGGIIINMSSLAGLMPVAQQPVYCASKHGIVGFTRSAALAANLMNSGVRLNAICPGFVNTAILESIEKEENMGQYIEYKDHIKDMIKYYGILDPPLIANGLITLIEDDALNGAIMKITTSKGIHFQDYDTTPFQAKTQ
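NADH formation kinetics: reaction with 30 uM PGE2 and 1 mM NAD+ (final), 20 nM enzyme, Tris-HCl pH 8 with Tween 20, after 15 min compound preincubation at room temperature. Fluorescence change, last versus first of five reads.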
GoLoco inh red = qHTS Assay for Inhibitors of RGS12 GoLoco Motif Activity (Red Fluorophore); Guanine nucleotide-binding protein G(i) subunit alpha-1 (Homo sapiens), P63096; Gai1:RGS12 GoLoco peptide FP, rhodamine, 10 min; Potency, µM (doses to about 61.6 µM), inactives show at the highest dose activity, negative = inhibition, most hits filed as inhibitors; 230,000 tested, 0.44% active; AID 880, 2007; active = well fitted inhibition curve with a large enough effect, not every such curve was filed as active; inactive = no such curve, though single readings can be large or run the other way; also: potency is read from the fitted curve at half-maximal effect; % is scaled to controls: 0 for no effect and ±100 for the full control effect; nearly all actives have a fitted effect of over 30% in size
Target sequence (P63096 whole entry, looked up): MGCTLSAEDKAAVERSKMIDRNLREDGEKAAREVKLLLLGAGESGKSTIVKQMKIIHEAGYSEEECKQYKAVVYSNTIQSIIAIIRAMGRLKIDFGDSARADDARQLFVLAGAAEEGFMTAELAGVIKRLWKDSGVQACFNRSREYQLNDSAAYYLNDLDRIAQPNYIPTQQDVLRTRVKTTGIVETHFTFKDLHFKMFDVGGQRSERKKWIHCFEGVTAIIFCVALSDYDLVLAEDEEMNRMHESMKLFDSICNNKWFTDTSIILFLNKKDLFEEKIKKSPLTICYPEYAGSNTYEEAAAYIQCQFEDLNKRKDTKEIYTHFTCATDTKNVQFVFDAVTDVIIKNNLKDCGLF
PNC assembly inh = High Content Assay for Compounds that inhibit the Assembly of the Perinucleolar Compartment. activity change (PNC), negative = inhibition, % at 10 µM. 140,000 tested, 3.1% active. AID 2417, 2010. PC3M PTB-GFP, PNC prevalence imaging, 16 h; hits give low values;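 active = readout at or below -70, meaning at least 70% loss of cells showing the perinucleolar compartment, a nuclear body marking cancer cells; inconclusive = readout between -30 and a set limit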;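 also: plate controls were DMSO wells for no effect and camptothecin positive control wells for full effect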
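Read-out is percentage of cells bearing a perinucleolar compartment, from automated 20x imaging of fixed, Hoechst-stained PC3M PTB-GFP cells. Cells were seeded 4 h, then exposed 16 h to compound (23 nl of library stock) in duplicate plates.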
ALDH1A1 block = qHTS Assay for Inhibitors of Aldehyde Dehydrogenase 1 (ALDH1A1); Aldehyde dehydrogenase 1A1 (Homo sapiens), P00352; 220,000 tested, 7.3% active; Purified ALDH1A1, NADH fluorescence, propionaldehyde substrate; Potency, µM (top dose mostly 75.3 µM), for the others: at the highest dose activity, negative = inhibition, most hits filed as inhibitors; active = well fitted inhibition curve with a large enough effect, not every such curve was filed as active; inconclusive = small, poorly fitted or top-dose-only effect, or another doubt; inactive = no such curve, though single readings can be large or run the other way;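 also: potency is read from the fitted curve at half-maximal effect; plate controls were no enzyme wells and a reference inhibitor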
HttQ103 aggreg = qHTS Multiplex Assay to Identify Dual Action Probes in a Cell Model of Huntington: Aggregate Formation (GFP); 220,000 tested, 1.1% active; AID 1688, 2009; PC12 HttQ103-GFP aggregates, Acumen cytometry, 40 h; Potency, µM (doses to about 46.1 µM), without a hit: at the top dose activity change, negative = inhibition, actives largely listed as inhibitors; also: potency is read from the fitted curve at half-maximal effect; % is scaled to controls: 0 for no effect and ±100 for the full control effect; nearly all actives have a fitted effect of over 60% in size
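Compounds (qHTS titration) were added to PC12 cells expressing an ecdysone-driven HTT exon 1 Q103–GFP fusion after induction with 100 nM tebufenozide. Aggregate formation was measured as GFP objects in cell lysates.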
Active calls of the source: *; ? = inconclusive; . = no result shown; [ ] = remark or other dose. Most compounds without a hit are left out; they make up all but 11% or so of the library. Unless noted, calls follow the shape of the dose curve; as a rule, active = well fitted curve in the direction sought with a large enough effect; inconclusive = small, poorly fitted or top-dose-only effect, or another doubt; inactive = no such curve, though single readings can be large; an effect the other way counts as inactive or inconclusive.

SMILES	HTT cytoprotect	HPGD block	GoLoco inh red	PNC assembly inh	ALDH1A1 block	HttQ103 aggreg
O=C(COC(=O)c1ccc([N+](=O)[O-])s1)NCc1ccc(F)cc1	14.4%[10 µM]	-1.5%	12.1%	-1.9	7.08µM*	-24.7%
CC(=O)Oc1ccc2c(c1)Oc1cc(OC(C)=O)ccc1C21OC(=O)c2ccccc21	14.1%[10 µM]	-18.8%	-3.0%	-100.0*	?	0.316µM*
O=C(CCc1nc2ccccc2n1-c1ccccc1)NCCO	4.6%[10 µM]	-1.2%	7.1%	29.8	-8.2%	-10.9%
COc1ccccc1OCc1ccc(C(=O)Nc2ccc(Cl)cn2)o1	-23.8%[10 µM]	.	4.3%	.	-2.7%	-1.9%[9.22 µM]
CC(NC(=O)CCl)c1ccc(Cl)c(Cl)c1 (stereo not given)	-25.4%	0.8%	-8.9%	-24.3	10µM*	22.4µM*
CCc1cc2ccc(C)cc2nc1SCC(=O)N1CCN(C(=O)c2ccco2)CC1	12.9%	?	-1.8%	20.1	10µM*	-12.4%
CCOC(=O)CCN1C(=O)[C@H]2[C@@H]3[C@H](O)C=CC(=O)[C@H]3CC[C@H]2C1=O	?	.	.	.	-2.2%[13.5 µM]	.
N#CC(c1cccc(Cl)c1)c1ccc2c(C(F)(F)F)cc(C(F)(F)F)nc2n1 (stereo not given)	-98.0%	-28.4%	26.9%	46.9	?	0.891µM*
COc1ccc(CCNC(=O)c2cc(-c3ccco3)on2)cc1OC	?	.	5.3%	.	-8.8%	?
COCCn1c(N)c(N(Cc2ccccc2)C(=O)C2CCCC2)c(=O)[nH]c1=O	-15.0%	.	-5.1%	.	6.4%	-7.0%
CCOC(=O)NNC(=S)Nc1c(C)n(C)n(-c2ccccc2)c1=O	-7.9%[10 µM]	.	-3.5%	.	2.1%	-1.6%[9.22 µM]
COc1cccc(C2C(C(=O)c3cccs3)=C(O)C(=O)N2CCCn2ccnc2)c1OC (stereo not given)	-63.1%[10 µM]	-12.1%	8.2%	-96.5*	?	?
COc1ccc(Nc2ncnc3ccc([N+](=O)[O-])cc23)c(OC)c1	-23.1%	.	2.6%	.	?	?
COC(=O)c1cnn(-c2nc(OC)cc(OC)n2)c1C	-26.5%[10 µM]	-4.3%	-1.4%	?	-1.2%	-17.1%
Cc1nc2nc(SCC(=O)N3CCOCC3)nn2c(C)c1Cc1c(F)cccc1Cl	6.5%[1.9 µM]	8.91µM*	-0.3%	-0.8	?	14.0%
Cn1c(N)c(C(=O)Nc2ccccc2F)sc1=S	-11.4%[10 µM]	.	2.3%	.	?	-18.8%[9.22 µM]
CC(CCc1ccccc1)NC(=O)c1cccs1 (stereo not given)	-11.8%	?	6.2%	34.5	0.9%	-11.9%
O=C1NN(c2ccc(F)c(Cl)c2)C(=O)/C1=C\c1cccc(OC(=O)c2cccs2)c1	-7.6%	10µM*	-11.7%	4.0	?	28.9%
CCCn1nnnc1SCC(=O)Nc1sc(C)c(C)c1C#N	-9.5%[10 µM]	.	38.8%	.	.	15.2%[9.22 µM]
COc1ccc2[nH]cc(CCNc3nc(-c4cccc(C#N)c4)nc4ccccc34)c2c1	-254.6%	.	3.0%	.	?	.
COc1cc(C2CC(=O)Oc3ccc(O)cc32)cc(OC)c1OC (stereo not given)	-107.5%	?	-13.9%[88.7 µM]	.	?	.
O=C(COC(=O)c1ccc2c(c1)S(=O)(=O)N=C1CCCCCN12)NCc1cccs1	-7.1%[10 µM]	.	-3.5%	.	14.1µM*	13.2%[9.22 µM]
Cc1cc(C)c(COCc2cc(/C=N/O)c(C)cc2C)cc1/C=N/O	3.2%	14.1µM*	12.5%	-8.2	23.2%	-30.8%
N#CCCN(C(=S)NC(=O)c1ccco1)c1ccccc1F	-4.7%[10 µM]	.	-7.9%	.	7.94µM*	-9.5%
O=C1CCC(C(=O)N(c2ccccc2)C2(C(=O)NC3CCCCC3)CCCCC2)N1 (stereo not given)	1.0%	.	.	-9.7	7.08µM*	11.3%
SMILES	HTT cytoprotect	HPGD block	GoLoco inh red	PNC assembly inh	ALDH1A1 block	HttQ103 aggreg
COc1ccccc1-c1cc(-c2ccccc2)nc(SC(C(N)=O)c2ccccc2)c1C#N (stereo not given)	-5.5%	?	57.0%	7.8	?	11.2µM*
CCOC(=O)Nc1ccc(OC)cc1S(=O)(=O)N1CCCCC1	6.5%[10 µM]	-24.1%	-2.1%	-3.3	?	1.1%
Cc1cc(=O)oc2cc(OCC(=O)OCC(=O)NCCc3ccccc3)ccc12	-32.4%	.	7.6%	.	?	-10.3%
CCNC(=O)COC(=O)C1CCC(=O)N(c2ccc(OC)cc2)C1c1ccc(OC)cc1 (stereo not given)	3.7%	-9.2%	-6.8%	37.8	8.91µM*	10.1%
Clc1ccc(-c2csc(=Nc3cccnc3)n2CCCn2ccnc2)cc1Cl	-17.5%[10 µM]	3.1%	4.2%	77.4	0.9%	11.2µM*
O=C(CSc1nncn1-c1cccnc1)N(c1ccccc1)c1ccccc1	9.4%[10 µM]	.	16.4%	.	15.8µM*	2.4%[9.22 µM]
O=C(NCc1cccs1)c1cc(-c2ccc(O)cc2)on1	-15.2%[10 µM]	.	8.7%	.	.	-0.9%[9.22 µM]
O=C(CCc1nc2ccccc2s1)OCc1ccccc1F	10.2%[10 µM]	.	.	-6.8	-1.3%	19.7%
Cc1nc2ccccc2c2oc(C(=O)NCC3COc4ccccc4O3)cc12 (stereo not given)	7.9%[10 µM]	-13.8%	10.1%	-15.3	-0.4%	?
CC(CCN)(CCN)[N+](=O)[O-]	-2.4%[10 µM]	-14.1%	-2.2%[14.2 µM]	.	-8.9%[13.5 µM]	.
Cc1cc(O)c(C(C)C)cc1NS(=O)(=O)c1ccccc1	5.5%[0.074 µM]	-8.1%	-0.2%	?	14.1µM*	5.01µM*
CC(/C=C/c1ccccc1)=N\NC(=O)c1cc(C)[nH]n1	-34.0%	.	3.5%	.	0.5%	1.6%
Cc1ccnc(NC(=S)NC(=O)c2ccco2)c1	-34.8%	-10.8%	1.9%	40.4	-13.7%	2.9%
Cc1cccc(CSc2nc3c(c(=O)[nH]2)CCCC3)c1	.	7.94µM*	0.9%	84.6	10.5%	-3.5%
Cc1ccc2nsnc2c1NS(=O)(=O)c1c(C)ccc2nsnc12	-11.9%	-5.6%	-5.7%	-12.8	-4.0%	-5.1%
COC(=O)C(NC(=O)c1ccco1)(Nc1cc(C)ccn1)C(F)(F)F (stereo not given)	-0.6%[10 µM]	-8.0%	-10.0%	-100.0*	9.1%	20.8%
COc1ccc(NS(=O)(=O)c2ccc(S(=O)(=O)N3CCCC3)cc2)cc1	19.0%	-3.8%	3.1%	19.2	1µM*	-23.2%
COc1ccc(C2C(C(=O)N3CCC(C)CC3)c3ccccc3C(=O)N2C)cc1 (stereo not given)	4.2%[10 µM]	-6.1%	-4.6%	-85.9*	-4.6%	-12.7%
COCn1c2ccccc2c2nnc(C(=O)O)nc21	-19.1%[10 µM]	.	.	.	5.7%[13.5 µM]	.
